# In PubChem BioAssay (NCI):
# Compounds without any hit were thinned out: in the full panel of roughly 79,000, 15% have a hit. Calls of active or inactive are those of the source. No stated cut-off is given here; in the data, active means growth inhibition above about 70%; inactive means the rest. Where a SMILES comes first, the peptide text is derived from it. The star is where a group is joined. Boc = CC(C)(C)OC(=O)*; NHNH2 = NN*
# How the values were obtained:
# [1] = NCI Yeast Anticancer Drug Screen. Data for the rad50 strain (AID 155);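 further: 0% = growth of vehicle-only cultures of the same strain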; settings: S. cerevisiae rad50 strain growth inhibition; at 50.0 µM; hits give high values
# In short: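 Compounds were tested on a yeast strain with an engineered DNA damage repair alteration; the reported value is growth inhibition normalised to vehicle treatment.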
# [2] = NCI Yeast Anticancer Drug Screen. Data for the mec2-1 strain (AID 157); settings: S. cerevisiae mec2-1 strain, at 50.0 µM, hits give high values
# In short: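 Strain: mec2-1 (DNA repair/cell cycle alteration). Compound exposure, then growth measured; inhibition expressed relative to vehicle.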
# [3] = NCI Yeast Anticancer Drug Screen. Data for the sgs1 mgt1 strain (AID 161);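 further: 0% = growth of cultures given vehicle only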; settings: S. cerevisiae sgs1 mgt1 strain, at 50.0 µM, hits give high values
# In short: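 Test agents were incubated with a DNA-repair-mutant yeast strain. Growth was then read and compared against vehicle-treated controls.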
# [4] = NCI Yeast Anticancer Drug Screen. Data for the cln2 rad14 strain (AID 165);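 further: 0% = growth equal to vehicle treated cultures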; settings: S. cerevisiae cln2 rad14 strain, at 50.0 µM, hits give high values
# In short: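 Compounds are applied to the cln2 rad14 yeast strain, and growth is then compared with that of vehicle-treated cultures to give inhibition.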
# [5] = NCI Yeast Anticancer Drug Screen. Data for the bub3 strain (AID 167); settings: S. cerevisiae bub3 mutant strain, at 50.0 µM, hits give high values
# In short: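 Growth of a checkpoint-deficient yeast mutant is measured after compound exposure. Values represent inhibition relative to vehicle.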
# [6] = NCI Yeast Anticancer Drug Screen. Data for the mlh1 rad18 strain (AID 175); settings: S. cerevisiae mlh1 rad18 strain growth inhibition; at 50.0 µM; hits give high values
# In short: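 Read-out is yeast growth inhibition, calculated against vehicle-only controls. The compound was applied to a strain engineered with DNA damage repair alterations.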
SMILES,growth inhibition [1],growth inhibition [2],growth inhibition [3],growth inhibition [4],growth inhibition [5],growth inhibition [6]
CCCCCCCC(=O)NN,-20.9% (inactive),-27.6% (inactive),-12.9% (inactive),-4.7% (inactive),-11.9% (inactive),10.3% (inactive)
NC(=O)c1cc2ccccc2[n+](Cc2ccc(F)cc2)c1,-0.2% (inactive),0.4% (inactive),6.45% (inactive),-49.1% (inactive),4.9% (inactive),-6.95% (inactive)
CCCCCNN,0.95% (inactive),-4.6% (inactive),-8.5% (inactive),9.55% (inactive),-6.75% (inactive),26.6% (inactive)
C[N+](C)(CCCn1ccnc1[N+](=O)[O-])CCCn1ccnc1[N+](=O)[O-],-15.3% (inactive),-6% (inactive),14.8% (inactive),3.55% (inactive),-14.8% (inactive),4.8% (inactive)
CCCCCCCCCCCCOc1cccc(OCCCCCCCCCCCC)c1,29.4% (inactive),-4.75% (inactive),21.8% (inactive),-41.1% (inactive),-1.9% (inactive),-19.1% (inactive)
O=C1OC(Cc2ccccc2)=N/C1=C/c1ccccc1,9.05% (inactive),0.8% (inactive),1.15% (inactive),-9% (inactive),2.7% (inactive),4.55% (inactive)
CN(C)C(=O)Nc1cccc(OC(=O)NC2CCCCCCC2)c1,2.65% (inactive),28.3% (inactive),29.2% (inactive),3.95% (inactive),34.4% (inactive),19.6% (inactive)
CCCCCCCC(=O)N(CC)CC,13.5% (inactive),-4.05% (inactive),25.4% (inactive),-17.1% (inactive),1.6% (inactive),8.75% (inactive)
CC(N)C(c1ccccc1)c1ccccc1 (stereo not drawn),19.5% (inactive),15.8% (inactive),7.15% (inactive),11.3% (inactive),33.6% (inactive),19.4% (inactive)
CO[C@@]12C[C@@H](C)C3=CCC(C)=C3CC1=C(C)C(=O)O2,8.9% (inactive),-4.05% (inactive),16.6% (inactive),2.9% (inactive),26.4% (inactive),-68.3% (inactive)
O=C(O)c1ccc(NC(=S)NC(=O)c2cccc([N+](=O)[O-])c2)cc1,5.55% (inactive),16% (inactive),16% (inactive),16.8% (inactive),23.6% (inactive),23.6% (inactive)
CCOc1ccc2nc(C)ccc2c1,3.25% (inactive),-14.7% (inactive),21.9% (inactive),9.85% (inactive),4.95% (inactive),17.7% (inactive)
CCC(C)C(CO)N=Cc1ccccc1O.O.[Cu] (stereo not drawn),65.3% (inactive),82.3% (active),74% (active),62% (inactive),80.2% (active),83.3% (active)
Cc1ccc(S(=O)(=O)NCCCN(CCCNS(=O)(=O)c2ccc(C)cc2)S(=O)(=O)c2ccc(C)cc2)cc1,-8.25% (inactive),-10.8% (inactive),-5.1% (inactive),-70.5% (inactive),-19.4% (inactive),-12.2% (inactive)
CCC(C)C(NC(=O)C(Cc1c[nH]c2ccccc12)NC(=O)OC(C)(C)C)C(=O)NN (stereo not drawn) (Boc-Trp-Ile-NHNH2; configuration not given here),24.8% (inactive),3.7% (inactive),8.5% (inactive),15.4% (inactive),-4.35% (inactive),15.6% (inactive)
CC(C)CNC(=S)N/N=C/c1ccc(C(C)C)cc1,-19.6% (inactive),-13.4% (inactive),-8.4% (inactive),-46.2% (inactive),-13.1% (inactive),-28.1% (inactive)
O=C1CCSC(=S)N1c1ccc(F)cc1,7.15% (inactive),-1.4% (inactive),2.2% (inactive),-32.5% (inactive),-22.9% (inactive),6.2% (inactive)
CC(=O)CC(=O)NCCN(C)C,-23.6% (inactive),-43% (inactive),-11.2% (inactive),5.95% (inactive),-9.3% (inactive),-6.65% (inactive)
COc1ccc([N+](=O)[O-])cc1N=NN(C)C,-1.9% (inactive),-11.7% (inactive),-10.8% (inactive),-6.3% (inactive),-5.8% (inactive),-8.45% (inactive)

SMILES,growth inhibition [1],growth inhibition [2],growth inhibition [3],growth inhibition [4],growth inhibition [5],growth inhibition [6]
COc1cc2ccc3c[n+](C)ccc3c2cc1OC,2.25% (inactive),-30.9% (inactive),-13.4% (inactive),-22.4% (inactive),-20.9% (inactive),-57.6% (inactive)
CC[O-].CC[O-].O=C1C=C([O-])C(=O)c2ccccc21.O=C1C=C([O-])C(=O)c2ccccc21.[Ti+4],17.3% (inactive),14.3% (inactive),15.4% (inactive),26.2% (inactive),30.4% (inactive),4.9% (inactive)
Nc1c(F)c(F)cc(F)c1[N+](=O)[O-],2.6% (inactive),-2.7% (inactive),2.55% (inactive),7.6% (inactive),9.6% (inactive),4.35% (inactive)
O=C(CCCl)OC1CCCC1,1.5% (inactive),-9.8% (inactive),-3.6% (inactive),-30.4% (inactive),-5.65% (inactive),9% (inactive)
CC1=NN(C(=O)CC(=O)Nc2cccc(Cl)c2)C(=O)C1N=Nc1ccc(S(=O)(=O)c2ccc(N=NC3C(=O)N(C(=O)CC(=O)Nc4cccc(Cl)c4)N=C3C)cc2)cc1 (stereo not drawn),36.5% (inactive),15.2% (inactive),23.4% (inactive),-1.9% (inactive),-25.4% (inactive),22.4% (inactive)
CCOC(=O)c1ccc(-c2ccc(C(=O)OCC)cc2[N+](=O)[O-])c([N+](=O)[O-])c1,14.8% (inactive),12.8% (inactive),11.8% (inactive),17% (inactive),9.7% (inactive),15% (inactive)
C=CCN(N=O)C(=O)N(CCC)CCCC(NC(C)=O)C(=O)NCc1ccccc1 (stereo not drawn),-3.2% (inactive),-27.2% (inactive),-14.4% (inactive),22.6% (inactive),2.9% (inactive),-14.2% (inactive)
O=C(CO)CC(=O)C(=O)Nc1nc([N+](=O)[O-])cs1,-18.1% (inactive),-31.8% (inactive),21% (inactive),7.9% (inactive),-16.1% (inactive),-21.5% (inactive)
C(=N/Nc1ccccn1)/NN/C=N/Nc1ccccn1,-7.6% (inactive),6.25% (inactive),-3.8% (inactive),7.1% (inactive),-2.45% (inactive),-4.9% (inactive)
Cc1nc2c(sc(=S)n2-c2ccccc2)c2nc3ccccc3n12,-9.35% (inactive),-15.7% (inactive),7.7% (inactive),-1.2% (inactive),-2.55% (inactive),-20.6% (inactive)
O=C1C(Cl)N(c2ccc([N+](=O)[O-])cc2)C1c1c[nH]c2ccccc12 (stereo not drawn),-4.2% (inactive),-38.6% (inactive),-0.3% (inactive),8.75% (inactive),19.2% (inactive),-31.4% (inactive)
CSc1cnc(N)s1,14.6% (inactive),14.8% (inactive),3% (inactive),-13.1% (inactive),-2.45% (inactive),32.4% (inactive)
CN(CC(O)CN1CCCc2ccccc21)C1CCCCC1 (stereo not drawn),-5.8% (inactive),0.25% (inactive),17.9% (inactive),-16% (inactive),46% (inactive),19.2% (inactive)
COc1cc(C(c2ccc3c(c2)OCO3)N2C(=O)CCC2C(=O)O)cc(OC)c1OC (stereo not drawn),-14.1% (inactive),-15.6% (inactive),-18.8% (inactive),-11.7% (inactive),-7.8% (inactive),-10.2% (inactive)
CC(C)CCCC(C)C1CCC2C3CCC4CC(=O)CCCC4(C)C3CCC12C (stereo not drawn),19.8% (inactive),3.35% (inactive),20.7% (inactive),12.2% (inactive),2.1% (inactive),32.5% (inactive)
Nc1cc(S(=O)(=O)O)nc(N)[n+]1[O-],1.55% (inactive),-1.8% (inactive),1.9% (inactive),-36.3% (inactive),-13.3% (inactive),2.8% (inactive)
O=S(=O)(O)SCCNCCCCc1ccccc1,-11.2% (inactive),-3% (inactive),2.3% (inactive),-5.35% (inactive),-6.4% (inactive),-22.8% (inactive)
CCCCCCCCCCCCSC1=CC(=O)C(SCCCCCCCCCCCC)=CC1=O,-15.8% (inactive),-6.55% (inactive),-5.6% (inactive),-13.2% (inactive),-4.5% (inactive),-34.1% (inactive)
CCOC(=O)C(CCN(C)C)C(=O)OCC,5.75% (inactive),-10.2% (inactive),2.8% (inactive),1.1% (inactive),-23.1% (inactive),14.2% (inactive)
